KLK7 zymogen act: proKLK7 zymogen activators, primary screen, biochemical, fluorescence intensity; purified proKLK7, EDANS-DABCYL substrate fluorescence; 100% is mature enzyme control, 0% vehicle; activation, % at 7 µM; hit rate 0.9% among 370,000;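 active = activation above the mean of all tested compounds plus 3 SD, computed per campaign excluding outliers beyond control limits, cut at about 13% in these data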
AHR act: AHR activators, primary screen, cell-based, luminescence, luciferase reporter, human; AHR-responsive luciferase reporter cells; activation, % at 5 µM; hit rate 2.5% among 320,000; in the data active = activation above about 47%
ADAM10 inh: human ADAM10 inhibitors, primary screen, biochemical, QFRET, HTS; Disintegrin and metalloproteinase domain-containing protein 10 (Homo sapiens), O14672; recombinant ADAM10, EDANS/DABCYL FRET peptide cleavage, 3 h; inhibition, % at 7 µM; hit rate 0.62% among 370,000; AID 720582, 2013;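 active = inhibition above a per-campaign cutoff equal to the mean of compounds falling between control-based bounds plus 3 SD, cut at about 20% in these data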
Target sequence (O14672 214-748 limits assumed): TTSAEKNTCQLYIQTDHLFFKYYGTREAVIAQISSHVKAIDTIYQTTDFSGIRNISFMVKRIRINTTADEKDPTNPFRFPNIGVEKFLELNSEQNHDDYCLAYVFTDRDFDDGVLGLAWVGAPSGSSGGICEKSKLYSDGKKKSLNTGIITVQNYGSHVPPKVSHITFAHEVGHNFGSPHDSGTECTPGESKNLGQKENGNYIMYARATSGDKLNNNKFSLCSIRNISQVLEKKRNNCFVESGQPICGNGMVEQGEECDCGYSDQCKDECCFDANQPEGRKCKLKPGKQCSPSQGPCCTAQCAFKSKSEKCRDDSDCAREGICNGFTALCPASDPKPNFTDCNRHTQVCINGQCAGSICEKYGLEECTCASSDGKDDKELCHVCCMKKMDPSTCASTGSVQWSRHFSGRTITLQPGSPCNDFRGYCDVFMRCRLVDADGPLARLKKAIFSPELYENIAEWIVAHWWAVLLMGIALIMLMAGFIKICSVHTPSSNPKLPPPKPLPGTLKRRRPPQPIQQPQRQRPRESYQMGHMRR
rCAG binder: binders of r(CAG) RNA repeats, primary screen, biochemical, fluorescence | hit rate 1.3% among 370,000 | r(CAG) RNA repeat, TO-PRO-1 dye displacement fluorescence | inhibition, % at 3 µM | AID 651821, 2012;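 active = inhibition above the plate cutoff, the mean of all test compounds on that plate plus 3 SD, cut at about 35% in these data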;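 also: higher means more dye released from RNA so lower well fluorescence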
GRIN3A LBD mod: binders of NR3A ligand-binding domain, primary screen, biophysical, differential scanning fluorimetry, uHTS; AID 1259313, 2017; NR3A LBD differential scanning fluorimetry, Tm shift; 0% = protein alone, 100% = glycine-bound protein; Tm shift relative to glycine control, % at 25 µM; hit rate 2.5% among 340,000;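 active = melting temperature shift of at least 10% of the positive control shift, at one fixed dose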
ADAM17 inh: ADAM17 inhibitors, primary screen, biochemical, QFRET | Disintegrin and metalloproteinase domain-containing protein 17 (Homo sapiens), P78536 | inhibition, % at 6.95 µM | hit rate 0.83% among 370,000 | recombinant ADAM17, EDANS/DABCYL FRET peptide cleavage | AID 720648, 2013;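 active = inhibition above the mean of compounds lying between control limits plus 3 SD, set per campaign, cut at about 8.5% in these data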
Hits are given with their value; 0 = inactive; - = no result shown. An excerpt weighted towards active compounds, which were near 7% of everything screened.

SMILES | KLK7 zymogen act | AHR act | ADAM10 inh | rCAG binder | GRIN3A LBD mod | ADAM17 inh
COc1cc2c(cc1NC(=O)C(C)OC(=O)C1CC(=O)N(Cc3ccco3)C1)oc1ccccc12 (stereo not drawn) | 0 | 53.8 | 0 | 0 | 0 | 0
CN1CCN(C(=O)c2cccc(S(=O)(=O)N3CCCC3)c2)CC1 | 0 | 0 | 0 | 0 | 0 | 0
COc1ccc(C)cc1S(=O)(=O)N1CCC2(CC1)OCCN2S(=O)(=O)c1cccs1 | 0 | 0 | 0 | 0 | 15.5 | 0
CCOC(=O)C1=C(C)NC2=C(C(=O)c3ccccc32)C1c1ccc(O)cc1 (stereo not drawn) | 0 | 0 | 0 | 0 | 0 | 0
O=C(COc1ccccc1)NCCSCc1ccc(Cl)cc1 | 0 | 0 | 0 | 0 | 0 | 8.6
Cc1cc(C)n(/N=C/c2c[nH]c3ccccc23)c(=O)c1 | 0 | 0 | 0 | 0 | 0 | 0
Cc1nc2cc(C(=O)O)ccc2n1-c1ccc(F)cc1F | 0 | 0 | 0 | 0 | 15 | 0
CC(=O)c1cnc2cc(-c3ccc(Cl)cc3)nn2c1C | 0 | 71 | 0 | 0 | 0 | 0
COc1ccc2[nH]c3c(c2c1)CCN[C@]31C(=O)N(C)c2ccc(Br)cc21 | 0 | - | 0 | 0 | - | 0
COc1cc(/C=N/Nc2nc3ccccc3[nH]2)ccc1O | 0 | 55 | 0 | 0 | 15 | 0
CC(C)NC(=O)C1CCCN(S(=O)(=O)c2cccs2)C1 (stereo not drawn) | 0 | 0 | 0 | 0 | 11 | 0
COC(=O)c1ccc(/C=N/Nc2nc3ccccc3[nH]2)cc1 | 0 | 48 | 0 | 0 | 0 | 0
O=C(CCc1ccccc1)c1c(O)cc(O)cc1O | 0 | 0 | 0 | 0 | 13 | 0
Cc1cc(F)ccc1S(=O)(=O)Nc1nc2ccccc2nc1Cl | 0 | 0 | 0 | 0 | 0 | 0
O=S(=O)(c1ccc(NC(=S)N/N=C/c2ccc(O)c(O)c2)cc1)N1CCOCC1 | 0 | 0 | 0 | 0 | 0 | 0
Cc1nc(-c2ccccc2)cc(-c2ccccc2)n1 | 0 | 0 | 0 | 0 | 0 | 0
Clc1nc2ccccc2cc1-c1nnn(-c2ccccc2Br)n1 | 0 | 0 | 0 | 0 | 0 | 0
COCCn1c(SCC(=O)NC2CCCCC2)nnc1-c1ccncc1 | 0 | 0 | 0 | 0 | 0 | 0
O=c1oc2cc(OCc3c(F)cccc3Cl)ccc2cc1-c1ccccn1 | 0 | 0 | 0 | 0 | 0 | 0
COc1nc(-c2ccncc2)nc2ccccc12 | 0 | 75.4 | 0 | 0 | 0 | 0
COC(=O)c1cccc(Cn2ccc3ccc(-c4ccc5ccn(C(=O)c6ccccc6OC)c5c4)cc32)c1 | 0 | - | 0 | 0 | - | 0
Cc1csc(SCC(=O)NC(C)C2CC3CCC2C3)n1 (stereo not drawn) | 0 | 0 | 0 | 0 | 0 | 0
Brc1ccccc1-n1nnc(-c2cnc3ccccc3c2)n1 | 0 | 54 | 0 | 0 | 0 | 0
CCOC(=O)c1c(C)[nH]c(C)c1S(=O)(=O)N(C)CC(=O)Nc1cc(C)ccc1OC | 0 | 55 | 0 | 0 | 0 | 0
CCOc1cc(C(N)=O)cc(Cl)c1OCc1ccccc1 | 0 | 0 | 0 | 0 | 0 | 0
SMILES | KLK7 zymogen act | AHR act | ADAM10 inh | rCAG binder | GRIN3A LBD mod | ADAM17 inh
CCOC(=O)C1=C(N)n2c(s/c(=C\c3ccco3)c2=O)=C(C(=O)OCC)C1c1ccco1 (stereo not drawn) | - | 0 | - | - | 0 | -
CN(C)[C@@H]1CCN(c2cccc3c2S(=O)(=O)N(C2CC2)CCCO3)C1 | 0 | - | 0 | 0 | - | 0
CCOC(=O)C1CCCN(C(=O)c2cc3c(-c4cccc(OC)c4)nn(C)c3s2)C1 (stereo not drawn) | 0 | 0 | 0 | 0 | 0 | 0
CC(C)(C)N(Cc1cn(CC2CCCCC2)nn1)S(=O)(=O)c1ccccc1Br | 0 | - | 0 | 0 | - | 0
N/C(=N\OC(=O)/C=C/c1ccccc1)c1cccnc1 | 0 | 0 | 0 | 0 | 20 | 0
CCOC(=O)CC1(C)Oc2cc(Cl)ccc2N1S(=O)(=O)c1ccc(C)cc1 (stereo not drawn) | 0 | - | 0 | 0 | - | 0
Cc1ccc(OCCCCn2ccnc2)c([N+](=O)[O-])c1 | 0 | 61.3 | 0 | 0 | 0 | 0
O=C(Nc1ccc(Oc2ccc(NC(=O)c3ccco3)c(NC(=O)c3ccco3)c2)cc1)c1ccco1 | 0 | 0 | 0 | 0 | 0 | 0
Cc1[nH]n(C(N)=S)c(=O)c1N=Nc1cc(C(F)(F)F)ccc1Cl | 0 | 0 | 0 | 0 | 11.6 | 0
O=C(c1ccc2c(c1)OCO2)N1CCC(Oc2cccnc2)CC1 | 0 | - | 0 | 0 | - | 0
CSc1nc(-c2ccccc2)cc(C(F)(F)F)c1C#N | 0 | 0 | 0 | 0 | 0 | 0
COc1cc(/C=C2/NC(=O)NC2=O)cc(Br)c1OCc1ccccc1 | 0 | 58.7 | 0 | 0 | 0 | 0
COc1ccc(C(=O)/C=C2\Sc3ccccc3N2C)cc1 | 0 | 50.4 | 0 | 0 | 0 | 0
O=[N+]([O-])c1cc2c(cc1/C=N/NS(=O)(=O)c1ccc(Br)cc1)OCO2 | 0 | 0 | 0 | 0 | 0 | 0
Cc1nn(-c2ccccc2)c(Cl)c1/C=N/NC(=O)c1cccc(S(=O)(=O)N2CCCC2)c1 | 0 | 0 | 0 | 0 | 0 | 0
O=C(/C=C(\Nc1ccc(Br)c(F)c1)c1ccccc1)c1ccccc1 | 0 | - | 0 | 0 | - | 0
CCCC[C@@H]1C(=O)N2N=Cc3cscc3[C@H]2N2N=Cc3cscc3[C@@H]12 | 0 | - | 0 | 0 | - | 0
O=C(CSc1nc2ccccc2o1)N1c2ccccc2Sc2ccc(C(F)(F)F)cc21 | 0 | 0 | 0 | 0 | 12 | 0
CC(C)(C)c1ccc(S(=O)(=O)N2CCN(Cc3cc4c(cc3O)OCO4)CC2)cc1 | 0 | 0 | 0 | 0 | 0 | 0
COCc1nnc(NC(=O)c2ccc(S(=O)(=O)N3CCCc4ccccc43)cc2)o1 | 0 | 0 | 0 | 0 | 0 | 0
O=C1CN(C(=O)c2cc3ccccc3oc2=O)C(c2ccc(F)cc2)c2cc(Br)ccc2N1 (stereo not drawn) | 0 | 0 | 0 | 0 | 0 | 0
O=C(Nc1cccc2ccccc12)N1CC=C(c2ccccc2)CC1 | 0 | 54 | 0 | 0 | 0 | 0
O=C(Nc1ccc(Cl)c(Cl)c1)Nc1cc(S(=O)(=O)N2CCOCC2)ccc1N1CCCC1 | 0 | 0 | 0 | 0 | 11 | 0
COc1cc(/C=C/C(=O)OCC(=O)Nc2ccccc2Sc2ccc(Cl)cc2)ccc1O | 0 | 0 | 0 | 0 | 15 | 0
COc1ccccc1NS(=O)(=O)c1cccc(C(=O)OCC(=O)NC2CC2)c1 | 0 | 0 | 0 | 0 | 0 | 0
SMILES | KLK7 zymogen act | AHR act | ADAM10 inh | rCAG binder | GRIN3A LBD mod | ADAM17 inh
Cc1cc(C(=O)N/N=C/c2c3ccccc3cc3ccccc23)n[nH]1 | 0 | 98 | 0 | 0 | 0 | 0
O=C(CN1CCOCC1)Nc1c2c(nc3ccccc13)N(Cc1ccccc1)CC2 | 0 | 55 | 0 | 0 | 0 | 0
COc1cc2ccccc2cc1C(=O)NCc1ccncc1 | 0 | 50 | 0 | 0 | 0 | 0
CC(C)c1ccc(CN2CC(C(=O)Nc3ccccc3)CC2=O)cc1 (stereo not drawn) | 0 | 0 | 0 | 0 | 14.8 | 0
COc1ccccc1NC(=O)NCC(=O)Nc1ccc(F)c(F)c1 | 0 | 0 | 0 | 0 | 0 | 0
COc1ccc2oc(=O)c(-c3csc(Nc4cccc(O)c4)n3)cc2c1 | 0 | 0 | 0 | 0 | 27 | 0

Screens deposited in PubChem BioAssay by several laboratories.
